D3 antag: antagonists of human D3 dopamine receptor. P35462. D3R cells, DiscoveRx beta-arrestin luminescence, antagonist mode; active compounds read low. max response, negative = inhibition, %. 360,000 compounds, 2.5% hits. AID 652054; in the data active means max response below about -50%; inconclusive means no clear call, values can overlap the other calls; further: on the % scale 0 is the no-effect control and ±100 the full control effect
Target sequence (P35462 whole entry, looked up): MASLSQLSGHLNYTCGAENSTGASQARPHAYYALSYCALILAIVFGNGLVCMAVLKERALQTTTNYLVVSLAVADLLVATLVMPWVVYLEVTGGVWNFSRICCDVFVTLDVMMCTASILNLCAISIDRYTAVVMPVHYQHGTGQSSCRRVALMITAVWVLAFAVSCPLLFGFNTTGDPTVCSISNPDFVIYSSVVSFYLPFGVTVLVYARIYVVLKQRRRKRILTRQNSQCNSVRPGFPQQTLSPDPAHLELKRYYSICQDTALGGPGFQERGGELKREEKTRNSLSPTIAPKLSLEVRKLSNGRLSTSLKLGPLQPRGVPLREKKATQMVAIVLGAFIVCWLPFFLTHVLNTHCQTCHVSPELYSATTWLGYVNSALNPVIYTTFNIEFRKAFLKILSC
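Cells expressing the human receptor were seeded at 1500 cells/well, incubated overnight at 37 degrees C in 5% CO2, then exposed to library compounds with dopamine controls for 90 minutes at 37 degrees C before luminescent detection.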
DRD3 agonist: agonists of human D3 dopamine receptor | P35462 | max activation, % | 410,000 compounds, 0.58% hits | D3R DiscoveRx beta-arrestin cells, luminescence, 90 min | AID 652048; in the data active means max activation above about 30%; further: 0% is about no effect
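Agonist mode: compounds and dopamine controls were applied to plated cells for 90 min at 37 degrees C after an overnight attachment at 1500 cells/well. Luminescent read-out followed 30 - 60 minutes at room temperature with DiscoveRx detection reagent.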
Glioma ERSR ind: induces the endoplasmic reticulum stress response in human glioma cells; Potency, µM, without a hit: at the highest dose activation, actives largely listed as activators; 420,000 compounds, 0.02% hits; U87-MG GRP78 promoter luciferase reporter, 16 h; further: potency means the concentration at half of the fitted maximal effect; series mostly up to about 76 µM; % of control where 0% means no effect; nearly all actives have a fitted effect of over 35% in size
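ERSR induction read as luciferase luminescence (Bright-Glo, 10 min at room temperature) in stably transfected human U87-MG glioma cells exposed to compounds for 16 h, using GRP78 as sensor.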
Nrf2 activator: activators of Nrf2 (ARE) signaling; AREc32 ARE-luciferase reporter (MCF7-derived line), luminescence, 24 h; Potency, µM (titrated, usually from 46.1 µM), without a hit: at the highest dose activation, actives largely listed as activators; 410,000 compounds, 0.31% hits; AID 624171; further: potency means the concentration at half of the fitted maximal effect; % of control where 0% means no effect; nearly all actives have a fitted effect of over 65% in size
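ARE-driven firefly luciferase activity in AREc32 cells measured after a 24 hr compound exposure at 37 deg C, using Steady-Glo reagent and a 30 min room-temperature hold.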
Starred values were filed as active, the others as inactive; ? = inconclusive; / = no result given; ! = repeats disagree. Hits are enriched below; roughly 3% of the tested compounds scored in any of these assays. Unless noted, the call rests on the fitted dose curve; in most records, active means well fitted curve in the direction sought with a large enough effect; inconclusive means small, poorly fitted or top-dose-only effect, or another doubt; inactive means no such curve, though single readings can be large; an effect the other way counts as inactive or inconclusive.

SMILES	D3 antag	DRD3 agonist	Glioma ERSR ind	Nrf2 activator
CC(C)C[C@@H](CN)NC(=O)c1nc[nH]c1C(=O)N[C@@H](Cc1c[nH]c2ccccc12)C(=O)CNC[C@H](C)NC(=O)c1nc[nH]c1C(=O)N[C@@H](CC(=O)O)C(=O)O	-53*	-31	0%	4%
CCCCNS(=O)(=O)CCNCc1ccco1	-9	43*	-1%	3%
CN(C)CCSc1nc(O)c(-c2ccccc2)c(=O)n1-c1ccccc1	1	-2	-3%	0%
COc1ccc(NC(=O)CN2CCN(c3ccccc3C)CC2)cc1	-26	-14	-6%	0%
S=c1[nH]nc(-c2ccccc2)n1/N=C/C=C/c1ccco1	-24	-14	-4%	?
CC1CCC2C(=O)N(c3ccc(NC4CCN(Cc5ccccc5)CC4)c([N+](=O)[O-])c3)C(=O)C2C1 (centres undefined)	-50*	-22	-2%	0%
O=C(O)c1cc(O)c2c(c1)[C@H]([C@H]1c3cc(C(=O)O)cc(O)c3C(=O)c3c(O[C@@H]4O[C@H](CO)[C@@H](O)[C@H](O)[C@H]4O)cccc31)c1cccc(O[C@@H]3O[C@H](CO)[C@@H](O)[C@H](O)[C@H]3O)c1C2=O	/	-8	/	/
COc1ccc(CS(=O)(=O)/C(Cl)=C(/Cl)C(=O)Nc2ccc(OC)nc2)cc1	-51*	-17	-17%	?
CN(CC(=O)Nc1ccc(C#N)cc1)Cc1ccc(Cl)c(Cl)c1	79	3	-8%	1%
COc1cc(NC(=O)C(Cc2ccccc2)NS(=O)(=O)c2cccs2)cc(OC)c1 (centres undefined)	/	-7	-4%	3%
CC(=O)Nc1cccc(O)c1	-1	83*!	?	0%
Cc1ccc(C)c2sc(NC(=O)c3ccc(N4CCCCC4)c([N+](=O)[O-])c3)nc12	-59*	5	2%	0%
O=C(CCl)Nc1ccc2c(c1)OCO2	17	2	-4%	14µM*
CCc1cccc(NS(=O)(=O)c2ccc3c(c2)N(CC(=O)OC)C(=O)CS3)c1	/	-4	-3%	0%
O=C(NCc1ccccc1Cl)c1ccc2c(c1)NC(=O)C(CS(=O)(=O)Cc1ccc(F)cc1Cl)N2 (centres undefined)	/	47*	-5%	-1%
CN1CCN(CCC(=O)N2c3ccccc3Sc3ccc(Cl)cc32)CC1	-51*	-13	-3%	7%
COc1ccccc1-c1noc(-c2ccc(NCC3CCCO3)c([N+](=O)[O-])c2)n1 (centres undefined)	/	-13	0%	6%
CCc1ccc(C2C(C#N)=C(N)C(C#N)(C#N)C3=CCC(C(C)(C)C)CC32)cc1 (centres undefined)	-93*	-12	0%	26%
COc1ccc(CN2CCN(C(=O)c3cccc(OC)c3OC)CC2)cc1OC	1	0	3%	1%
OCC1(CC2CCCCO2)CCN(C/C=C/c2ccccc2)CC1 (centres undefined)	-68*	-13	-3%	3%
Cc1ccc(NC(=O)COC(=O)c2ccc(NC(=O)CC#N)cc2)cc1S(=O)(=O)N1CCOCC1	-53*	-25	-3%	-1%
C=CC(=O)Oc1ccc(N2Cc3ccccc3C2=O)cc1	-64*	-2	?	?
COc1cc(-c2ccc3sc(-c4ccsc4)c(C#CCO)c3c2)cc(OC)c1OC	51	50*	-7%	-7%
COC(=O)c1c(NC(=O)C2CCCCC2)sc2c1CCN(C(C)C)C2	?	-11	1%	2%
COc1ccc2c(c1)C=C(CN1CCC(CO)(CCc3ccccc3)CC1)CO2	-87*	-22	-3%	7%
SMILES	D3 antag	DRD3 agonist	Glioma ERSR ind	Nrf2 activator
CC(C)(C)c1ccc(C(=O)NC(=S)NNC(=O)c2cccs2)cc1	2	3	14µM*	3%
CCN(C(=O)CSc1nc2ccccc2nc1Cc1cccc(OC)c1)c1cccc(C)c1	/	-16	-4%	0%
Clc1ccccc1CN1CCN(CCCc2ccccc2)CC1	-79*	-20	-5%	1%
Cc1cc(-c2nn(-c3ccccc3F)cc2CNCCc2cnccn2)c(C)s1	-28	-15	-1%	5%
CCN(CC)CCN(C(=O)/C=C/c1cccs1)c1nc2ccc(F)cc2s1	-71*	-18	-5%	?
Cc1ccc(NC(=O)CCN2CCN(C)CC2)cc1	0	5	0%	-1%
CCN1/C(=C/c2ccc3ccccc3[n+]2CCCS(=O)(=O)[O-])C=Cc2cc(C)ccc21	-23	-7	-13%	0%
COC(=O)Nc1ccc2c(c1)N(C(=O)CCN1CCN3CCCC3C1)c1ccccc1S2 (centres undefined)	?	-3	-3%	4%
CC1CCCN(CC(O)COc2ccc(-c3ccccc3)cc2)C1 (centres undefined)	?	-26	3%	2%
COc1ccc(-c2ccc(C(=O)NCC3Cc4cccc(-c5nc(C)cnc5C)c4O3)o2)cc1 (centres undefined)	/	/	1%	/
[O-][N+]1=c2ccc(Nc3ccccc3)cc2=NC12CCCCC2	?	-3	-10%	-3%
CC(CC(=O)Nc1cccnc1)c1ccccc1 (centres undefined)	-11	42*	-1%	0%
O=C(COc1ccccc1C(=O)Nc1ccccc1)Nc1ccccc1F	/	/	-1%	/
CO[C@]1(NC(=O)Cc2cccs2)C(=O)N2C(C(=O)O)=CC(COC(N)=O)S[C@H]21 (some centres undefined)	/	/	-3%	/
COc1ccc(F)cc1C(=O)C1CCCN(Cc2c(C)n(C)n(-c3ccccc3)c2=O)C1 (centres undefined)	-55*	-20	-3%	1%
CC(C)(C)n1ncc2c(=O)n(Cc3cccc(-c4cccs4)c3)cnc21	/	/	-2%	/
O=C(C[n+]1ccccc1)N/N=C/c1cc(Br)ccc1O	-89*	-2	0%	-1%
O=C(Nc1cc(Br)ccc1O)c1cnn2c(C(F)F)cc(C3CC3)nc12	19	3	-2%	2.5µM*
Cc1ccc2oc(-c3ccc(C)c(NC(=O)COc4ccc(Cl)cc4C)c3)nc2c1	/	/	-2%	/
O=C(CSc1nc2ccccc2c(=O)[nH]1)c1ccccc1	-12	-3	0%	5%
COc1cc(/C=C/c2ccc3c([N+](=O)[O-])cccc3n2)ccc1OCC(=O)O	-8	1	-4%	-1%
CCCc1nc2c(s1)CCc1onc(-c3cccc([N+](=O)[O-])c3)c1-2	49	34*	-1%	0%
Clc1ccc(SCCOCCN2CCCCCC2)cc1	-115*	-8	-3%	-2%
OC1(c2cccnc2)CCN(Cc2ccc3c(c2)CN(Cc2ccsc2)CCO3)CC1	/	/	-3%	/
CCCNC(=O)NC(=O)CN1C(=O)NC(C)(c2ccc3ccccc3c2)C1=O (centres undefined)	3	35*	-2%	3%
O=C(C[n+]1ccccc1Br)c1ccc2c(c1)CCCC2	/	/	-1%	/
OCC1OC(C#Cc2ccccc2)C=CC1OCc1ccccc1 (centres undefined)	/	/	-2%	/
CC1CCCCN1CCNC(=O)Cn1nc(-c2ccccc2)ccc1=O (centres undefined)	-98*	-11	-2%	0%
O=S(=O)(O)OCC1OC(COS(=O)(=O)O)(C2(OS(=O)(=O)O)OC(CO)C(OS(=O)(=O)O)C(OS(=O)(=O)O)C2OS(=O)(=O)O)C(OS(=O)(=O)O)C1OS(=O)(=O)O (centres undefined)	/	/	-2%	/
Cc1ncc2c(c1CNC(=O)CN1CCCCC1)CCN(C(=O)c1ccc(F)cc1Cl)C2	/	/	-6%	/
